In PubChem BioAssay (EPA / NIEHS):
Inconclusive results are not listed. Calls of active or inactive are those of the source. How the source made its calls: active means hit-call score of the fitted dose curve at least 0.9, where 1 is the maximum; inconclusive means response in the unintended direction; inactive means score below 0.9.

Read-out: Glyceraldehyde-3-phosphate dehydrogenase (Homo sapiens) (UniProt P04406)
Test: CLD_GAPDH_6hr: CellzDirect (CLD) Gene Expression Assay for Baseline Control (Glyceraldehyde 3-phosphate dehydrogenase) at 6 hours (AID 2283681)
Method: CLD_6hr is a cell-based, multiplexed-readout assay that uses hepatocyte, a human liver primary cell, with measurements taken at 6 hours after chemical dosing in a 96-well plate.CLD_GAPDH_6hr is one of 16 assay component(s) measured or calculated from the CLD_6hr assay. It is designed to make measurements of mRNA induction, a form of inducible reporter, as detected with chemiluminescence signals by Quantitative Nuclease Protection Assay (qNPA) technology.Data from the assay component CLD_GAPDH_6hr was analyzed at the endpoint, CLD_GAPDH_6hr, in the positive analysis fitting direction relative to DMSO as the negative control and baseline of activity. Using a type of inducible reporter, gain-of-signal activity can be used to understand changes in the reporter gene as they relate to the gene GAPDH. Furthermore, this assay endpoint can be referred to as a secondary readout, because this assay has produced multiple assay endpoints where this one serves a background control function. To generalize the intended target to other relatable targets, this assay endpoint is annotated to the background measurement intended target family, where subfamily is baseline control.
Human hepatocyte cultures were treated daily for two consecutive days with fresh dosing solutions containing appropriate concentrations of the 320 ToxCast chemicals (chemical identities were blinded to CellzDirect and other ToxCast collaborators), vehicle control (0.2% DMSO), and positive control inducers as summarized in Table 1. Due to the large number of treatment groups and chemicals examined, the ToxCast chemicals were divided into two groups (spanning two independent cultures of hepatocytes from separate donor preparations (Hu778: ToxCast plates 1 and 2; Hu776: ToxCast plates 3 and 4). Each preparation of human hepatocyte cultures was treated with respective vehicle control, medium only control, set of six positive controls/reference chemicals for the five hepatic receptor pathways, and a subset of eight of the ToxCast chemicals (indoxacarb, pyrithiobac-sodium, norflurazon, cyhalofop-butyl, methomyl, thiram, acetochlor, and propiconazole). These replicate data, coupled with internal replicates designed within the blinded ToxCast chemical library, provided additional data to evaluate interindividual differences between hepatocyte preparations and their potential impact on chemical profiles.Cell morphology and integrity were evaluated using phase-contrast microscopy as an indicator of hepatocyte cell health (Tyson & Green, 1987). Cultures for each treatment group (i.e., media, vehicle [0.2% DMSO], positive control inducers [multiple concentrations], and the ToxCast chemicals [multiple concentrations]) were observed and cell morphology was assessed relative to vehicle control cultures at each harvest time point (0, 6, 24, or 48 h). […] Images were evaluated at the conclusion of the study to assess changes in cell integrity and account for the effects of chemical exposure on uncharacteristic changes in concentration-dependent gene expression profiles. The results from these determinations of apparent cytotoxicity were annotated (yes/no) alongside the corresponding qNPA data for reference.At the conclusion of each treatment period, hepatocyte cultures (96-well) were washed with 1 volume of HBSS, lysed by addition of 25 ul ArrayPlate lysis buffer (HTG, Tucson, AZ), and 70 ul/well of Denaturation Oil, denatured by incubation at 95C for 10 min, and frozen at approximately -70C until analysis by nuclease protection assay (qNPA) (Roberts et al., 2007). For qNPA analysis, cell lysates were thawed at 50C for approximately 30 min, qNPA probes were added, and samples were incubated at 95C for 10 min to begin the detection process by denaturing the target RNA, dissociating the duplexes and secondary structure hybridization. At the conclusion of the hybridization period, S1 nuclease reagent was added to each sample to digest all nonprotected nucleotides at 50C for 60-90 min. […]

Chain of Glyceraldehyde-3-phosphate dehydrogenase (Homo sapiens) (P04406 whole entry, looked up): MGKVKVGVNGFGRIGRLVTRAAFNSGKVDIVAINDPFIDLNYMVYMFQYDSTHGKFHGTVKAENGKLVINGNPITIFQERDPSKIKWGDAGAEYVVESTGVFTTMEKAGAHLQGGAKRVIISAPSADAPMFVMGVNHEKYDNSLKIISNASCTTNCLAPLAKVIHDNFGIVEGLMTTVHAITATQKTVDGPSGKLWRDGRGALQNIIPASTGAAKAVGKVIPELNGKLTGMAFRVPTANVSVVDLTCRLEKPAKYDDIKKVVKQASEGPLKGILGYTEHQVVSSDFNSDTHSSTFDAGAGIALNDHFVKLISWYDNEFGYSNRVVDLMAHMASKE

Compound	outcome
CCCCC(CC)COC(=O)c1ccccc1C(=O)O (centres undefined)	inactive
S=C([S-])NCCNC(=S)[S-].[Mn+2]	inactive
OB(O)O	inactive
CCC(C)OC(=O)N1CCCCC1CCO (centres undefined)	inactive
CC1(C)C(C=C(Cl)Cl)C1C(=O)OCc1cccc(Oc2ccccc2)c1 (centres undefined)	inactive
CC(C)(c1ccc(O)cc1)c1ccc(O)cc1	inactive
COc1c(Cl)ccc(Cl)c1C(=O)O	inactive
COC(=O)c1ccccc1S(=O)(=O)NC(=O)Nc1nc(OC(F)F)cc(OC(F)F)n1	inactive
CCSC(=O)N(CC(C)C)CC(C)C	inactive
CCNc1nc(N)nc(Cl)n1	inactive
COc1nc(C)nc(NC(=O)NS(=O)(=O)c2ccccc2OCCCl)n1	inactive
COC(=O)c1ccccc1C(=O)O	inactive
CCCCCCC(C)OC(=O)COc1nc(F)c(Cl)c(N)c1Cl (centres undefined)	inactive
C=CCOC(Cn1ccnc1)c1ccc(Cl)cc1Cl (centres undefined)	inactive
COC(=O)c1ccc(I)cc1S(=O)(=O)NC(=O)Nc1nc(C)nc(OC)n1	inactive
CCCCCOC(=O)COc1cc(N2C(=O)C3=C(CCCC3)C2=O)c(F)cc1Cl	inactive
O=C(O)C1(C(=O)Nc2ccc(Cl)cc2Cl)CC1	inactive

Compound	outcome
CCCOC(=O)c1ccc(C(=O)OCCC)nc1	inactive
COC(=O)c1ccc(CNS(C)(=O)=O)cc1S(=O)(=O)NC(=O)Nc1nc(OC)cc(OC)n1	inactive
CCCN(CCC)C(=O)SCC	inactive
COC(=O)CSc1cc(N=c2sc(=O)n3n2CCCC3)c(F)cc1Cl	inactive
CCCOC(=O)NCCCN(C)C	inactive
CCCCOC(=O)C(C)Oc1ccc(Oc2ccc(C(F)(F)F)cn2)cc1 (centres undefined)	inactive
CCCN(CCC)c1c([N+](=O)[O-])cc(C(F)(F)F)c(N)c1[N+](=O)[O-]	inactive
CCOC(=O)[C@H](C)Oc1ccc(Oc2nc3ccc(Cl)cc3o2)cc1	inactive
CCC(O)=C1C(=O)CC(C(=O)O)CC1=O (centres undefined)	inactive
C#CCOC(=O)[C@@H](C)Oc1ccc(Oc2ncc(Cl)cc2F)cc1	inactive
COC(=O)c1c(Cl)nn(C)c1S(=O)(=O)NC(=O)Nc1nc(OC)cc(OC)n1	inactive
COCCO	inactive
CC(C)(C)[C@@H](O)[C@@H](Cc1ccc(Cl)cc1)n1cncn1	inactive
Cc1nn(C)c(Oc2ccccc2)c1C=NOCc1ccc(C(=O)OC(C)(C)C)cc1	inactive
c1ccc2[nH]c(-c3cscn3)nc2c1	inactive
CCOC(=O)COc1cc(-n2ncc(C(F)(F)F)c(C)c2=O)c(F)cc1Cl	inactive
CCOC(=O)C(C)Oc1ccc(Oc2nc3ccc(Cl)cc3o2)cc1 (centres undefined)	inactive
